Assay results as given in PubChem BioAssay AID504832 (National Center for Advancing Translational Sciences (NCATS), 2011).
About 18,000 (5.8%) of roughly 310,000 compounds were called active. About 22% were inconclusive and are not listed. The list comes from a sample in which actives are over-represented; it also holds similar structures and randomly drawn compounds. A number with no mark means an inactive call. The call rests on the fitted dose curve; in most records, active means well fitted inhibition curve with a large enough effect; inconclusive means small, poorly fitted or top-dose-only effect, or another doubt; inactive means no such curve, though single readings can be large or run the other way.

Test: Primary qHTS for delayed death inhibitors of the malarial parasite plastid, 48 hour incubation
Settings: P. falciparum luciferase growth in erythrocytes; series mostly up to 28.7 µM; activity change, negative = inhibition: at the top concentration
Procedure, shortened: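 Erythrocytes infected with P. falciparum carrying an integrated firefly luciferase reporter (2% hematocrit, 0.1% parasitemia final) were exposed to compounds in RPMI 1640 with 0.5% Albumax at 37 C, 5% CO2. Growth inhibition was scored as reduced luminescence.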
On the % scale 0 is the no-effect control and ±100 the full control effect; potency means the concentration at half of the fitted maximal effect.

Compound | activity change, negative = inhibition | Potency
O=C(Nc1ccc(S(=O)(=O)N2CCCCCC2)cc1)c1c(F)cccc1F | 32.2% | –
CCOC(=O)C1CCN(C(=O)c2oc3ccc(S(=O)(=O)N4CCCCCC4)cc3c2C)CC1 | – | 11.7 µM (active)
CC(=O)Nc1ccc(S(=O)(=O)NC2Cc3ccccc3C2)cc1 | -8.94% | –
Cc1ccccc1Nc1nnc(SCC(=O)c2cc3ccccc3o2)s1 | 10.3% | –
O=[N+]([O-])c1ccc(N(CCO)Cc2ccccc2)c([N+](=O)[O-])c1 | – | 4.65 µM (active)
Cc1ccc(S(=O)(=O)N2CCC(C(=O)N[C@@H](C)C(=O)NCc3ccco3)CC2)cc1 | -1.32% | –
CN(CC(=O)Nc1ccc(F)cc1)CC(=O)N1CCCCC1 | 3.47% | –
O=C(CN1CCN(S(=O)(=O)c2ccc(F)cc2)CC1)NC1CC1 | 9.53% | –
O=C(NCCc1ccc(Cl)cc1)C1CCCN1C(=O)NCc1ccccc1 (centres undefined) | 8.13% | –
Cc1ccc(C)c(NC(=O)COC(=O)CSc2ccccc2)c1 | -2.8% | –
COc1cccc(NC(=O)COC(=O)/C=C/c2ccco2)c1 | 23.3% | –
O=S(=O)(NCCc1ccc(Cl)cc1)c1cccs1 | 20.8% | –
O=C(O)c1ccc(S(=O)(=O)N2CCOCC2)o1 | 23.6% | –
CS(=O)(=O)N(CC(=O)N1CCOCC1)c1cccc(Cl)c1Cl | 0.916% | –
COc1cc(C(=O)NCC(=O)NCCSc2ccc(Br)cc2)cc(OC)c1OC | 37.5% | –
Cc1ccc(-c2nnn(CC(=O)N(Cc3ccco3)C(C(=O)NC(C)(C)C)c3ccncc3)n2)o1 (centres undefined) | – | 14.7 µM (active)
COc1ccc(CNC(=O)C2CCN(C(=O)c3ccccc3)CC2)cc1 | -3.24% | –
O=C(NC(=S)Nc1ccc(Cl)c(C(=O)O)c1)c1cncc(Br)c1 | 36% | –
C=CCn1c(SCC(=O)NCCCO)nc2sc3c(c2c1=O)CCC3 | -8.06% | –
CCOC(=O)c1cccc(NC(=O)C2CCN(c3ncnc4c3nc3n4CCCCC3)CC2)c1 | -24.5% | –
COc1cc(C2/C(=C(\O)c3ccc4c(c3)CC(C)O4)C(=O)C(=O)N2c2nnc(C)s2)cc(OC)c1OC (centres undefined) | 2.05% | –
COc1ccccc1C(=O)COC(=O)CNS(=O)(=O)c1ccc(NC(C)=O)cc1 | 6.09% | –
CCOc1ccc(NC(=O)CC(Cc2ccc(Cl)cc2)C(=O)O)cc1 (centres undefined) | 31.6% | –
COc1ccc(-c2nnc(SC(C)C(=O)NC3CC3)o2)cc1 (centres undefined) | – | 10.4 µM (active)
O=[N+]([O-])c1ccc(N=Cc2c(O)ccc3ccccc23)cc1 | 15.8% | –

Compound | activity change, negative = inhibition | Potency
OC(CN=c1sc2ccccc2n1CC(O)COc1ccccc1)COc1ccccc1 (centres undefined) | – | 13.1 µM (active)
COc1ccc(C(=O)CN2C(=O)NC3(CCc4ccccc43)C2=O)c(OC)c1 (centres undefined) | 10.4% | –
Cc1cc(NC(C)C)n2c(nc3ccccc32)c1C#N | -23.9% | –
CN1CCN(C(=S)SCC(=O)Nc2ccc(Cl)cc2C(=O)c2ccccc2)CC1 | 0% | –
COc1ccc(C2=NS(=O)(=O)N(C)C(C(=O)N3CCCCC3)=C2)cc1 | -6.99% | –
CN1CCN(C(CNS(=O)(=O)c2cccs2)c2cccnc2)CC1 (centres undefined) | 22.3% | –
O=S(=O)(c1ccc(F)cc1)N1CCN(C(=S)NC2CCCC2)CC1 | – | 7.38 µM (active)
CCc1nnc(NC(=O)CSCc2cc(=O)n3cc(C)sc3n2)s1 | -17.5% | –
COc1cccc(CNC(=O)COC(=O)CN2C(=O)NC3(CCCCC3C)C2=O)c1 (centres undefined) | 4.63% | –
COc1cc(CO)ccc1OCC(=O)Nc1cccc2ccccc12 | 0.965% | –
COc1ccc(-c2nnc(SCC(=O)Nc3cccnc3Cl)n2C)cc1 | 8.45% | –
CC(C)[C@@H](NC(=O)OC(C)(C)C)C(=O)NCC1CCC(C(=O)N[C@@H](Cc2ccccc2)C(=O)O)CC1 (some centres undefined) | -7.46% | –
O=C(N/N=C/c1ccccn1)c1ccc(S(=O)(=O)N2CCCCCC2)cc1 | -4.68% | –
CCC1(C)NC(=O)N(CC(=O)N2CCN(c3cccc(Cl)c3)CC2)C1=O (centres undefined) | -20% | –
CCCC(=O)N1CCC(CCC(=O)NC2CC2)CC1 | 40.2% | –
COc1ccc(NC(=O)C2=CC(c3ccc(OC)c(OC)c3)=NS(=O)(=O)N2C)cc1 | – | 14.7 µM (active)
O=C(COC(=O)c1ccc2ncsc2c1)Nc1ccc(Cl)cc1 | 47.1% | –
Cc1ccc(C)n1C(Cc1ccccc1)C(=O)O (centres undefined) | 4.96% | –
COC(=O)c1sccc1NC(=O)c1ccc(Cl)cc1 | 12.9% | –
CCOc1cc(NC(=O)c2ccccc2C(=O)O)c(OCC)cc1NC(=O)c1ccccc1F | – | 4.15 µM (active)
N#Cc1cccc(NC(=O)C2CCCN(C(=O)c3ccc(Cl)cc3)C2)c1 (centres undefined) | – | 9.28 µM (active)
CCOC(=O)c1cc(NC(=O)c2cccnc2)cc(C(=O)OCC)c1 | – | 2.94 µM (active)
COc1cc2c(C(=O)O)c(C)n(C)c2c2ccccc12 | 15.4% [at 0.00184 µM] | –
O=S(=O)(NC1CCCCC1N1CCCCC1)c1ccc(Cl)cc1 (centres undefined) | 16.4% | –
O=C(Nc1ccc(C2CC2(Cl)Cl)cc1)c1cccc([N+](=O)[O-])c1 (centres undefined) | -0.243% | –

Compound | activity change, negative = inhibition | Potency
COc1ccc(CNCCc2c[nH]c3ccccc23)cc1OC | -15.4% | –
COC(=O)c1ccc(CN2CCN(CCCc3ccccc3)C(CCO)C2)cc1 (centres undefined) | -11% | –
COc1ccc(CN2CCN(C(=O)CCC(=O)Nc3nnc(C(C)C)s3)CC2)cc1F | -1.74% | –
CN(C(=O)COC(=O)Cn1cnc2c1c(=O)n(C)c(=O)n2C)C1(C#N)CCCCC1 | 22.8% | –
CCCCCn1c(=O)c(C(=O)NCc2ccccc2)c(O)c2ccccc21 | – | 9.28 µM (active)
CSc1ccc(CCNC(=O)CS(=O)(=O)Cc2nc(-c3ccccc3F)oc2C)cc1 | 4.97% | –
O=C(Cn1nnc(-c2ccccc2)n1)NC(=O)NC1CCCC1 | – | inactive
O=C(c1cn(-c2ccccc2)nc1-c1cccnc1)N1CCCCC1 | -29.5% | –
Cc1ccc(F)cc1NC(=O)CSCc1c(C)noc1C | 1.25% | –
O=S(=O)(NC1CC2CCC1C2)c1ccc(Cl)cc1 (centres undefined) | -3.94% | –
COc1ccc(-c2cc(C(=O)N3CCN(c4ccc(F)cc4)CC3)no2)cc1 | 1.13% | –
Cc1cc(OCC(=O)N(C)c2c(N)n(Cc3ccccc3)c(=O)[nH]c2=O)c(C(C)C)cc1Cl | -4.06% | –
CCc1ccc(-c2nn(-c3ccccc3)cc2CSC(=N)N)cc1 | – | 4.15 µM (active)
COc1cccc2sc(N(CCCN(C)C)C(=O)C(c3ccccc3)c3ccccc3)nc12 | – | 13.1 µM (active)
CCN(CC)c1ccc([N+](=O)[O-])cc1C(=O)O | -8.48% | –
Cc1cccc(C)c1NC(=O)N1CC(C)OC(C)C1 (centres undefined) | -2.21% | –
Cc1ccc(Nc2nnc(SCC(=O)c3cc4ccccc4o3)s2)cc1C | 67.4% | –
Nc1nc(NCc2ccccc2)n(-c2ccccc2)n1 | -9% | –
Cn1cc(CNC(=O)c2ccc(OC3CCN(Cc4ccccn4)CC3)cc2)cn1 | -19.4% | –
COC(=O)C1=C(c2ccc3ccccc3c2)C[C@@H]2CC[C@H]1N2C(=O)NCCO | 3.2% | –
Cn1c(SCC(=O)N2CCCC2)nnc1-c1cccs1 | 20.1% | –
CC(OC(=O)CN1C(=O)C2CCCCC2C1=O)C(=O)Nc1ncc(Cl)cc1Cl (centres undefined) | -0.453% | –
COc1ccc(OC)c(/C(C)=N\NC(=O)c2cc3cc(Cl)ccc3n2C)c1 | -1.37% | –
O=C(NNC(=O)C(O)c1ccccc1)NC1CCCCC1 (centres undefined) | 25.1% | –
O=C(c1ccncc1)N1CCN(S(=O)(=O)c2cc(C(F)(F)F)cc(C(F)(F)F)c2)CC1 | – | 11.7 µM (active)

Compound | activity change, negative = inhibition | Potency
Clc1ccc(C2[C@H]3CN(CC4CCCCC4)[C@H](c4ccccc4)C34CC2(c2cccnc2)C4)cn1 (some centres undefined) | – | 3.7 µM (active)
CCC(=O)c1ccc(OCC(=O)OCC(=O)NC2CCCCCC2)cc1 | -18.2% | –
Cc1cc(C)c(S(=O)(=O)Nc2c(C)n(C)n(-c3ccccc3)c2=O)cc1[N+](=O)[O-] | -7.18% | –
COc1ccc(C2CC(c3ccccc3)=NN2C(=O)CSc2nccc(=O)[nH]2)cc1 (centres undefined) | 3.53% | –
Cc1c(C(=O)NC2CCCCC2)oc2ccccc12 | 71.4% | –
COc1ccc(S(=O)(=O)N2CCCCC2)cc1Br | -17.1% | –
CCCn1c(N)c(C(=O)CSc2nnc(-c3cccnc3)n2-c2ccc(C)cc2C)c(=O)[nH]c1=O | – | 9.28 µM (active)
CCO[C@H]1OC(C(=O)N2CCCCCCC2)=C[C@@H](c2ccc(C(F)(F)F)cc2)[C@@H]1CCCO | – | 3.7 µM (active)
CC1CCCC(C)N1C(=O)CSc1nnnn1C1CCCC1 (centres undefined) | 27.6% | –
COC(=O)C1=C(c2ccccc2OCc2ccccc2)C[C@@H]2CC[C@H]1N2C(=O)NCc1ccc(OC)cc1 | – | 13.1 µM (active)
COC/C=C/C1=CC2=CC(=O)C(C)(OC(=O)CCC(=O)OC)C(=O)C2=CO1 (centres undefined) | 36.7% | –
C=CCOc1ccc(/C=C/C(=O)OC(C)C(=O)Nc2ccc(NC(C)=O)cc2)cc1 (centres undefined) | 32.7% | –
O=C(CN1CCCCCC1)Nc1ccc(Br)cc1[N+](=O)[O-] | 17.6% | –
O=C(Nc1ncccc1O)c1ccc(C(=O)c2ccccc2)cc1 | – | 0.738 µM (active)
COc1ccc(C2CC(c3cccs3)=NN2C(=O)CCC(=O)O)cc1OC (centres undefined) | -0.475% | –
CCn1c(CN2C(=O)CSc3ccccc32)n[nH]c1=S | -12.7% | –
COCCN1C=C2C(=O)C(C)(OC(=O)C3CCCC3)C(=O)C=C2C=C1c1ccsc1 (centres undefined) | 33.1% | –
Oc1ccc2ccccc2c1C=Nc1ccccc1 | 24.6% | –
Cc1cccn2c(=O)c(/C=C3\SC(=S)N(CC(C)C)C3=O)c(NCCCOC(C)C)nc12 | 4.14% | –
COc1ccc(CCN2CC(C(=O)NCCN3CCNC3=O)CCC2=O)cc1 (centres undefined) | 29% | –
CNC(=O)CN1C(=O)NC(c2ccccc2)(c2ccccc2)C1=O | 19% | –
COc1ccc(C(=O)Nc2nc(-c3ccc(OC)cc3)c(-c3ccc([N+](=O)[O-])cc3)s2)cc1 | 37.7% | –
CCCc1cc(=O)n2[nH]c(C)c(-c3ccc(Cl)cc3)c2n1 | 11.8% | –
O=C(CCNC(=O)c1ccccc1)Nc1nc2ccccc2s1 | 109% | –
